Results taken from publication PMC4336329 (PLoS ONE, 2015).
About 14,000 (4.5%) of roughly 310,000 compounds showed an effect of 50% or more. Effects have a minus sign here. What follows is part of a selection rich in strong results, with near analogues and random picks from the rest.

What follows are compounds tested against human ether-à-go-go-related gene (hERG) potassium channel (human, UniProt Q12809) (assay: primary screen, population patch clamp on CHO cells stably expressing hERG; higher = less effect of the substance).
human ether-à-go-go-related gene (hERG) potassium channel, sequence (Q12809 whole entry, looked up): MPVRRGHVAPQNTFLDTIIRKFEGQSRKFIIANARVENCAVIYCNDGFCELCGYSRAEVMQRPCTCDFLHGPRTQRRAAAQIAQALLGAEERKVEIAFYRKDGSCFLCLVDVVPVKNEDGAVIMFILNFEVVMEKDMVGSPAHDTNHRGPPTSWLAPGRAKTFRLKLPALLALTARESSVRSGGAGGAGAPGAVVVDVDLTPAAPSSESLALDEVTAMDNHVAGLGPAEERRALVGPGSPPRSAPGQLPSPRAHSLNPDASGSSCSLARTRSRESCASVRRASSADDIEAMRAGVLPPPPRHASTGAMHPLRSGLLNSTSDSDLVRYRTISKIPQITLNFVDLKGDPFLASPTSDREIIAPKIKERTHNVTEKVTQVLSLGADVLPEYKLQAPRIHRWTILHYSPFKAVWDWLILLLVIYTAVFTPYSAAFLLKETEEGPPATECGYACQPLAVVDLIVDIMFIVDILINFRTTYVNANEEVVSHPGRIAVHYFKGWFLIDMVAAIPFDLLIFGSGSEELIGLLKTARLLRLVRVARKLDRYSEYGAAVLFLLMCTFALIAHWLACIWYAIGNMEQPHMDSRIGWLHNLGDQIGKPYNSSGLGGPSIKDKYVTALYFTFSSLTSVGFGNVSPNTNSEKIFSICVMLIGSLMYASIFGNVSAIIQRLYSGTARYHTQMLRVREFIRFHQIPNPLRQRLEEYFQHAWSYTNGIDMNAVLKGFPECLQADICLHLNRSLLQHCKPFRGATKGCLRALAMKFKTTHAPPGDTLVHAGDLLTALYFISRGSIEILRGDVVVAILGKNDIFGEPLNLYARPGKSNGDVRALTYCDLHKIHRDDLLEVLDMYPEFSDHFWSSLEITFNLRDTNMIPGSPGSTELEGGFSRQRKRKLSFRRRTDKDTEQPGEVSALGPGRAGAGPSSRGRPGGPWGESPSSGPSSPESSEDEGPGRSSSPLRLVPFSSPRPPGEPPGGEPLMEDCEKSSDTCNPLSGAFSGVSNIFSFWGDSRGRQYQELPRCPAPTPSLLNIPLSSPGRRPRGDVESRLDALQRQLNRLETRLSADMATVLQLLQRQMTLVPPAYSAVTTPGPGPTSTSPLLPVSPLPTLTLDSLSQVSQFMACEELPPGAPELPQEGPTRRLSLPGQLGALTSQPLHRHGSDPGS
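Further: peak tail current of the secondary pulse compared with the same well before compound.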

SMILES	hERG current change (%, negative = inhibition) at 10uM [%]
COc1ccc(S(=O)(=O)N2CCN(CC(=O)c3ccc(O)c(O)c3)CC2)cc1	-45
CC(NC(=O)NC1CCCCC1)c1ccccc1 (centres unmarked)	-3.12
O=C(NCCc1ccc(Cl)cc1)C1CCCN1C(=O)Nc1ccccc1 (centres unmarked)	-11.5
COc1ccc(C(=O)Nc2ccccc2N2CCOCC2)cc1S(=O)(=O)N1CCOCC1	-17.8
CC(=O)c1ccc(N2CCN(C(=O)c3ccco3)CC2)c(F)c1	-25.2
COc1ccccc1NC(=O)c1cc(C(=O)Nc2ccccc2OC)cc([N+](=O)[O-])c1	21.1
CC(=O)N1CCCC(C(=O)c2ccc(Oc3ccccc3)cc2)C1 (centres unmarked)	-5.43
COc1ccc(CNCC(=O)Nc2cc(C)nn2-c2nc(C)cc(C)n2)cc1OC	-56.8
Cc1ccc(C(=O)NCc2n[nH]c(=S)n2-c2ccccc2)cc1[N+](=O)[O-]	7.76
CCOc1ccc(N(C)S(=O)(=O)c2ccc3[nH]cc(C(=O)NCCCOC)c(=O)c3c2)cc1	3.51
Cc1nn(C(C)C)c(C)c1[C@@H]1C[C@H]2CN(Cc3cccc(Cl)c3)C(=O)[C@]23CCCN13	-29.2
COc1ccc(-c2n[nH]c(=S)n2-c2ccc(C)cc2C)cc1	19.5
Cc1c(CNCCc2ccccc2)c(C(=O)O)c(C)n1-c1ccccc1	12.1
Cc1cc(NC(=O)c2cc(-c3ccccc3Cl)nc3ccccc23)no1	-0.229
CC1CN(C)C(C)CC1OC(=O)C(c1ccccc1)c1ccccc1 (centres unmarked)	-73.7
CCC(C(=O)OCc1csc(CC(=O)Nc2ccccc2C)n1)c1ccccc1 (centres unmarked)	-6.51
COc1ccc2nc(N(CCN(C)C)C(=O)/C=C/c3cccs3)sc2c1.Cl	-55.1
CCN(CC)CCCNC(=O)c1cc(-c2ccccc2)c(N2CCCCC2)s1	-51.7
CCCCc1cc(=O)oc2cc(C)cc(OC(C)C(=O)NCc3ccncc3)c12 (centres unmarked)	-36

SMILES	hERG current change (%, negative = inhibition) at 10uM [%]
COCC1CCCCN1Cc1cn[nH]c1-c1ccc2cc(OC)ccc2c1 (centres unmarked)	-70.2
Fc1ccc(N2CCN(Cc3ccc4c(c3)OCO4)CC2)cc1	-51.3
CCOC(=O)C1CCCN(CCC(=O)Nc2ccc(Br)cc2)C1.Cl (centres unmarked)	-66.7
Cc1cc(/C=C(\C#N)C(=O)NCc2ccco2)c(C)n1-c1cccnc1	-23.2
O=c1cc(CSc2nnc(C3CC3)n2Cc2ccccc2)nc2sccn12	11.7
Cc1ccc2occ(C(c3nnnn3C3CCCC3)N3CCN(C(=O)c4ccco4)CC3)c(=O)c2c1 (centres unmarked)	-45.7
COC(=O)c1c(NC(=O)C(=O)N2CCOCC2)sc2c1CCCC2	7.47
COCCCNC(=O)c1cc(Sc2nnc(C)s2)nc2ccccc12	2.3
O=S(=O)(Nc1cccnc1)c1ccc(F)cc1	16.6
CCc1ccccc1N(CC(=O)NCc1ccco1)C(=O)CCC(=O)Nc1nccs1	0.493
CCOC(=O)N1CCN(C(=O)/C(=C/c2ccc(OC)c(OC)c2)NC(=O)c2ccccc2)CC1	-34.5
CCN(CC)CCOc1ncnc2c1oc1ccccc12	-39.1
CCOc1ccccc1C(=O)NC1CCN(Cc2ccccc2)CC1	-46.6
Cc1ccc(OCC(=O)N2CCN(Cc3ccc4c(c3)OCO4)CC2)cc1.O=C(O)C(=O)O	-15.7
Cc1cccn2c(=O)c3cc(C#N)c(=NC(=O)c4ccccc4)n(Cc4ccco4)c3nc12	-40.3
COc1cc(C(=S)N2CCCCC2)ccc1OCC(=O)Nc1ccccc1Cl	18.9
COc1ccccc1OCC(O)CN1CCN(C(=O)c2ccccc2)CC1.Cl (centres unmarked)	1.39
COc1ccc(N2C(=O)CC(N3CCN(c4ccc(C(=O)c5cccnc5)cc4)CC3)C2=O)cc1 (centres unmarked)	-48.2
CCCCNC(=O)N(O)C1N(CCCC)C(=O)N(CC(=O)OC)C1(C)C (centres unmarked)	20

SMILES	hERG current change (%, negative = inhibition) at 10uM [%]
CCOC(=O)N1CCC(N2CCCC(CO)(Cc3ccccc3C)C2)CC1 (centres unmarked)	0.621
COc1cccc(NC(=O)c2ccc3c(c2)CCN3S(C)(=O)=O)c1	3.4
CCN(CCC(=O)Nc1ccc(Br)c(C)c1)Cc1ccccc1.Cl	-36.8
COC(=O)C(C)(C(=O)OC)c1ccccc1[N+](=O)[O-]	7.93
Cc1ccc(CN(C(=O)c2ccco2)C(C(=O)NC2CCCC2)c2cccnc2)cc1 (centres unmarked)	-1.98
CN(C(=O)N1CCN(c2ccccn2)CC1)c1ccccc1	7.47
CCOc1ccccc1N1CCN(CC(=O)Nc2ccccc2C(=O)NC2CC2)CC1	-70.2
COC(=O)CCc1sc(NC2CCCCC2)nc1-c1ccc(OC)cc1	8.55
COCn1c(-c2ccccc2)nc2ccccc21	-5.43
Cc1ccc2nc(N/N=C/c3ccccc3F)nc(-c3ccccc3)c2c1	0.778
O=C(O)[C@H](Cc1ccccc1)NC(=O)N1CCOCC1	-7.49
O=C1CCC([N+](=O)[O-])C(c2ccc(Br)cc2)N1 (centres unmarked)	7.57
O=C(NC1CCCCC1)C(c1cccs1)N(CCCN1CCOCC1)C(=O)c1ccc(-c2ccccc2)[nH]1 (centres unmarked)	-66.5
O=C(C1CCC1)N1CCN(c2ccc(C(F)(F)F)cc2[N+](=O)[O-])CC1	-64
O=C(NCCN1CCOCC1)c1ccccc1N1C(=O)[C@@H]2Cc3c([nH]c4ccccc34)C(c3ccc(F)cc3)N2C1=O (some centres unmarked)	-47.2
Cc1c(NP(=O)(c2ccc(Br)cc2)c2ccc(Br)cc2)c(=O)n(-c2ccccc2)n1C	-65.7
CCOc1ccccc1CNC(=O)C1CCC(=O)N1C(C)C (centres unmarked)	1.56
COc1ccc(/C=C(/NC(=O)c2ccccc2)C(=O)N2CCC(C)CC2)cc1	-38.4
